Laboratory results reported in PubChem BioAssay (NCATS).
Results filed as inconclusive are left out. The source made the active and inactive calls. Calls follow the shape of the dose curve; as a rule, active = well fitted curve in the direction sought with a large enough effect; inconclusive = small, poorly fitted or top-dose-only effect, or another doubt; inactive = no such curve, though single readings can be large; an effect the other way counts as inactive or inconclusive.

Experiments:
[1] = BET inhibitor-based combinations targeting novel dependencies in MECOM-rearranged (r) AML: SET-2 cell line (AID 2202231); settings: SET-2 AML cells viability, CellTiter-Glo luminescence, 48 h; viability: hits give low values, concentration not given here; also: nearly all actives have a fitted effect of over 35% in size;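 as to viability: plate controls were DMSO treated cells for no effect and wells without cells for full effect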
Method in brief: (§1)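 Here, 11-point titrations of each agent were applied to 500 seeded cells and incubated 48 hr; CellTiter-Glo signal, scaled against DMSO and empty wells, was integrated as AUC, then Z-scored within the individual line.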

[2] = BET inhibitor-based combinations targeting novel dependencies in MECOM-rearranged (r) AML: OCI-AML3 cell line (AID 2202232); settings: CellTiter-Glo luminescence, 48 h; Potency: OCI-AML3 viability; series mostly up to 46 µM; also: nearly all actives have a fitted effect of over 35% in size;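 as to viability (% of control): plate controls were DMSO vehicle wells for no effect and wells without cells for full effect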
Method in brief: as §1

[3] = BET inhibitor-based combinations targeting novel dependencies in MECOM-rearranged (r) AML: MV-4-11 cell line (AID 2202233); settings: MV-4-11 AML viability, CellTiter-Glo luminescence, 48 h; series mostly up to 46 µM; also: nearly all actives have a fitted effect of over 45% in size;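 as to viability, % of control: plate controls were DMSO for no effect and blank wells for full effect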
Method in brief: (§2)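 Normalized to DMSO and empty-well controls, the luminescence data from CellTiter-Glo after 48 hr drug exposure were fitted across 11 concentrations. Reported metrics are area under the dose-response curve and its Z-transformed form.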

[4] = BET inhibitor-based combinations targeting novel dependencies in MECOM-rearranged (r) AML: UCSD-AML1 cell line (AID 2202235); settings: UCSD-AML1 AML cells viability, CellTiter-Glo, 48 h; series mostly up to 46 µM; also: nearly all actives have a fitted effect of over 40% in size;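 as to viability (% of control): plate controls were DMSO vehicle wells for no effect and blank wells for full effect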
Method in brief: as §2

[5] = BET inhibitor-based combinations targeting novel dependencies in MECOM-rearranged (r) AML: AML-191 cell line (AID 2202236; also: nearly all actives have a fitted effect of over 35% in size;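 as to viability (% of control): plate controls were vehicle wells for no effect and wells without cells for full effect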); settings: AML-191 viability, CellTiter-Glo luminescence, 48 h; series mostly up to 46 µM
Method in brief: as §1

[6] = BET inhibitor-based combinations targeting novel dependencies in MECOM-rearranged (r) AML: HNT-34 cell line (AID 2202234); settings: HNT-34 AML viability, CellTiter-Glo luminescence, 48 h; series mostly up to 46 µM; also: nearly all actives have a fitted effect of over 35% in size;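 as to viability (% of control): plate controls were vehicle wells for no effect and cell-free wells for full effect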
Method in brief: as §2

[7] = BET inhibitor-based combinations targeting novel dependencies in MECOM-rearranged (r) AML: AML-194 cell line (AID 2202237; also: nearly all actives have a fitted effect of over 40% in size;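 as to viability (% of control): plate controls were vehicle wells for no effect and wells without cells for full effect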); settings: AML-194 (MECOM-r AML) viability, CellTiter-Glo, 48 h; series mostly up to 46 µM
Method in brief: as §1
Potency is read from the fitted curve at half-maximal effect.

CCCCCCCCCCCC(CC1OC(=O)C1CCCCCC)OC(=O)C(CC(C)C)NC=O (configuration not stated)
inactive: viability [1] 98.6% | Potency [2] | Potency [4] | Potency [5]
active: Potency [3] 742 nM

Cc1cc(O)cc2c1[C@]1(C)CC[C@H]3C(C)(C)CCC[C@]3(C)[C@H]1C2
inactive: viability [1] 50.3% | viability (% of control) [2] 14.4% [at 5.12 µM] | viability, % of control [3] 0.199% [at 5.12 µM] | viability (% of control) [4] 14.8% [at 5.12 µM]

N=C1S/C(=C\c2ccc(-c3ccc4c(c3)C(=O)NC4=O)o2)C(=O)N1c1ccc(Br)cc1
inactive: viability [1] 117% | Potency [2] | Potency [3] | Potency [6] | Potency [7]

O=[N+]([O-])c1ccc(O)c2ncccc12
active: Potency [1] 16600 nM | Potency [2] 14800 nM | Potency [3] 13200 nM | Potency [6] 7420 nM | Potency [5] 8330 nM | Potency [7] 9340 nM

C/C(=N\NC(=S)N1CCC1)c1ccccn1
active: Potency [1] 59 nM | Potency [2] 37.2 nM | Potency [3] 37.2 nM | Potency [6] 37.2 nM | Potency [5] 37.2 nM | Potency [7] 41.7 nM

C[C@@H]1C[C@H](N)C[C@H](c2ccncc2NC(=O)c2ccc(F)c(-c3c(F)cccc3F)n2)C1
active: Potency [1] 18600 nM | Potency [2] 16600 nM | Potency [3] 5250 nM | Potency [4] 132 nM | Potency [5] 10500 nM | Potency [7] 5900 nM

C[C@H]1CNCCCN1S(=O)(=O)c1cccc2cncc(F)c12
inactive: viability [1] 113% | Potency [2] | Potency [3] | Potency [4] | Potency [5]

O=C(C[C@@H]1C/C=C\CCC(=O)O[C@H](c2ccccc2)CNC1=O)NCc1ccc(Cl)cc1
inactive: viability [1] 117% | Potency [2] | Potency [3] | Potency [6] | Potency [5] | Potency [7]

CC(C)C(=O)OCC(=O)[C@@]12O[C@H](C3CCCCC3)O[C@@H]1C[C@H]1[C@@H]3CCC4=CC(=O)C=C[C@]4(C)[C@H]3[C@@H](O)C[C@@]12C
inactive: viability [1] 102%
active: Potency [2] 14800 nM | Potency [3] 23500 nM | Potency [6] 20900 nM | Potency [7] 16600 nM

Cc1ccc(C)c(OCCCC(C)(C)C(=O)O)c1
inactive: viability [1] 116% | Potency [2] | Potency [3] | Potency [4] | Potency [5] | Potency [7]

C[C@@]12O[C@@H](C[C@]1(O)CO)n1c3ccccc3c3c4c(c5c6ccccc6n2c5c31)CNC4=O
active: Potency [1] 417 nM | Potency [2] 417 nM | Potency [3] 11.8 nM | Potency [4] 118 nM | Potency [5] 52.5 nM

CCNCCc1ccc(CN(CC)c2cc(OC)ccc2[C@@H]2CCc3cc(O)ccc3C2)cc1
active: Potency [1] 9340 nM | Potency [2] 6610 nM | Potency [3] 5900 nM | Potency [6] 8330 nM | Potency [5] 7420 nM | Potency [7] 8330 nM

CNc1ncc2cc(-c3cc(NC(=O)NCCC(C)(C)C)c(F)cc3C)c(C)nc2n1
active: Potency [1] 2350 nM | Potency [2] 662 nM | Potency [3] 468 nM | Potency [4] 1050 nM

CC(C)(O)CS(=O)(=O)Nc1ccc2c(c1)CCN(C(=O)COc1cccnc1)C2
inactive: viability [1] 108% | Potency [7]
active: Potency [2] 23.5 nM | Potency [3] 105 nM | Potency [6] 66.1 nM | Potency [5] 66.1 nM

CCCNC(=O)c1cn2ncnc(Nc3cc(C(=O)NC4CC4)ccc3C)c2c1C
inactive: viability [1] 99.9% | Potency [2] | Potency [3] | Potency [6] | Potency [5] | Potency [7]

COc1cc([C@@H]2c3cc4c(cc3[C@@H](O[C@@H]3O[C@@H]5CO[C@@H](c6cccs6)O[C@H]5[C@H](O)[C@H]3O)[C@H]3COC(=O)[C@H]23)OCO4)cc(OC)c1O
active: Potency [1] 1180 nM | Potency [2] 263 nM | Potency [3] 46.8 nM | Potency [6] 235 nM | Potency [5] 332 nM | Potency [7] 372 nM

NC[C@H]1O[C@H](O[C@H]2[C@H](O)[C@@H](O[C@H]3O[C@H](CO)[C@@H](O)[C@H](N)[C@H]3O)[C@H](N)C[C@@H]2N)[C@H](N)C[C@@H]1O
inactive: viability [1] 115% | Potency [2] | Potency [3] | Potency [4] | Potency [5]

CCCCc1ccc2nc(NC(=O)OC)[nH]c2c1
active: Potency [1] 263 nM | Potency [2] 148 nM | Potency [3] 186 nM | Potency [4] 118 nM | Potency [5] 118 nM

C[C@]12CCC3[C@@H](CC[C@H]4NC(=O)C=C[C@]34C)[C@@H]1CC[C@@H]2C(=O)Nc1cc(C(F)(F)F)ccc1C(F)(F)F (some centres not stated)
inactive: viability [1] 118% | Potency [2] | Potency [3] | Potency [6] | Potency [5] | Potency [7]

C=C1CCC2[C@](C)(CO)C(O)CC[C@]2(C)C1C/C=C1/C(=O)OCC1O (some centres not stated)
active: Potency [1] 14800 nM | Potency [2] 7420 nM | Potency [3] 3320 nM | Potency [4] 11800 nM | Potency [5] 7420 nM | Potency [7] 9340 nM

C=C1C[C@@H]2CC[C@@]34C[C@H]5O[C@H]6[C@@H](O3)[C@H]3O[C@H](CC[C@@H]3O[C@H]6[C@H]5O4)CC(=O)C[C@@H]3[C@@H](OC)[C@@H](C[C@H](O)CN)O[C@H]3C[C@H]3O[C@@H](CC[C@@H]1O2)C[C@@H](C)C3=C
active: Potency [1] 152 nM | Potency [2] 1.5 nM | Potency [3] 1.7 nM | Potency [4] 1.1 nM | Potency [5] 1.5 nM | Potency [7] 1.9 nM

C/C=C(/C)C(=O)O[C@H]1C(C)=CC23C(=O)C(C=C(CO)[C@@H](O)[C@]12O)[C@H]1[C@@H](C[C@H]3C)C1(C)C (some centres not stated)
active: Potency [1] 7420 nM | Potency [2] 5.3 nM | Potency [3] 52.5 nM | Potency [4] 1.9 nM

O=S(=O)(Nc1ccc(-c2cccnc2)c2cccnc12)c1cccc(C(F)(F)F)c1
active: Potency [1] 10500 nM | Potency [2] 7420 nM | Potency [3] 7420 nM | Potency [6] 4170 nM | Potency [5] 5900 nM | Potency [7] 7420 nM

C=CC(=O)N1CC[C@@H](Oc2nc(Nc3ccc(N4CCC(N5CCN(C)CC5)CC4)cc3)c(C(N)=O)nc2CC)C1
active: Potency [1] 10200 nM | Potency [2] 4560 nM | Potency [3] 102 nM | Potency [6] 7230 nM | Potency [5] 4070 nM | Potency [7] 6450 nM

CCC(C)CNCC(=O)N1CCc2sccc2C1c1cccc(C)n1 (configuration not stated)
inactive: viability [1] 95.4% | Potency [2] | Potency [3] | Potency [4] | Potency [5]

CC(C)C[C@H](NC(=O)[C@H](Cc1ccccc1)NC(=O)OCc1ccccc1)C(=O)C=O
active: Potency [5] 26300 nM
inactive: viability [1] 114% | Potency [2] | Potency [3] | Potency [6] | Potency [7]

CN(C(=O)c1c(O)c2ccccc2n(C)c1=O)c1ccccc1
inactive: viability [1] 76.1% | Potency [2] | Potency [3] | Potency [6] | Potency [5] | Potency [7]

CC(C)(CO)n1cc(C(=O)c2cncc(NC(=O)Cc3ccc(Cl)cn3)c2)c2cnc(N)nc21
inactive: viability [1] 125% | Potency [2] | Potency [6]
active: Potency [3] 7420 nM | Potency [7] 83.3 nM

C=C1/C(=C/C=C2\CCCC3(C)[C@@H]([C@H](C)/C=C/C=C/C(O)(CC)CC)CC[C@@H]23)C[C@@H](O)C[C@@H]1O (some centres not stated)
active: Potency [2] 16600 nM | Potency [3] 5250 nM | Potency [5] 26300 nM
inactive: viability [1] 89.5% | Potency [4]

CC(C)n1c(=O)cc(N[C@@H](C)c2ccccc2)[nH]c1=O
active: Potency [3] 14800 nM
inactive: viability [1] 110% | Potency [2] | Potency [4] | Potency [5]

NC(=O)C1=C(O)[C@@]2(O)C(=O)C3=C(O)c4c(O)cccc4C[C@H]3C[C@H]2CC1=O
active: Potency [1] 4680 nM | Potency [2] 3720 nM | Potency [3] 9340 nM | Potency [6] 8330 nM | Potency [7] 10500 nM

CC1c2cccc(O)c2C(O)=C2C(=O)C3(O)C(O)=C(C(N)=O)C(=O)C(N(C)C)C3C(O)C21 (configuration not stated)
inactive: Potency [4]
active: Potency [1] 26300 nM | Potency [2] 26300 nM | Potency [3] 26300 nM

CC(C)NC(=O)C1CCC(n2c(NC(=O)c3ccc(F)cc3)nc3ccc(CN4CCC(C(C)(C)O)CC4)cc32)CC1 (configuration not stated)
inactive: viability [1] 121% | Potency [4]
active: Potency [2] 3620 nM | Potency [3] 1820 nM

NC1CCCN(c2c(/C=C3\SC(=O)NC3=O)cccc2-c2ccccc2)C1 (configuration not stated)
active: Potency [1] 5900 nM | Potency [2] 235 nM | Potency [3] 1180 nM | Potency [4] 590 nM | Potency [5] 18600 nM

O=C(O)CCNc1cc(N2CCc3ccccc3CC2)nc(-c2cccnc2)n1
inactive: viability [1] 116% | Potency [3] | Potency [6] | Potency [5] | Potency [7]
active: Potency [2] 9340 nM

NC(=O)c1ccc2nc(-c3ccc(C4(N)CCC4)cc3)c(-c3ccccc3)n2n1
active: Potency [2] 13200 nM | Potency [3] 4170 nM | Potency [4] 3720 nM
inactive: viability [1] 98.4%

CN(C)CCNC(=O)NC[C@H]1CC[C@@H]2[C@H](O1)c1cc(C(F)(F)F)ccc1N[C@H]2c1ccccc1
active: Potency [1] 742 nM | Potency [2] 296 nM | Potency [3] 296 nM | Potency [4] 235 nM | Potency [5] 332 nM | Potency [7] 332 nM

COc1cc2ncn(-c3cc(OCc4ccccc4C(F)(F)F)c(C(N)=O)s3)c2cc1OC
active: Potency [1] 1860 nM | Potency [2] 1180 nM | Potency [3] 2090 nM | Potency [4] 2350 nM | Potency [5] 1480 nM | Potency [7] 1050 nM

CC1(C)OCCn2c1nc1c(N3CCOCC3)nc(-c3cnc(N)nc3)nc12
active: Potency [1] 1860 nM | Potency [2] 934 nM | Potency [3] 934 nM | Potency [4] 468 nM
